Laboratory results taken from PubChem BioAssay (EPA / NIEHS).
Active and inactive are the calls of the source. The calls were made as follows: active = hit-call score of the fitted dose curve at least 0.9, where 1 is the maximum; inactive = score below 0.9.

Key:
[1] = read-out: C-C motif chemokine 2 (Homo sapiens) (UniProt P13500); assay: BSK_KF3CT_MCP1: BioMAP Diversity Plus: KF3CT Assay for Monocyte Chemoattractant Protein 1 (MCP1/CCL2) Biomarker Activity (AID 2283073); conditions: primary human keratinocytes with fibroblasts; actives raise or lower the signal
Summary of the method: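 Keratinocytes and foreskin fibroblasts were co-cultured, dosed with chemical, and sampled 24 h later. MCP-1 was quantified by ELISA, and the endpoint was analyzed with bidirectional fitting using DMSO as negative control.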

[2] = read-out: Matrix Metallopeptidase 9 (MMP9), MMP9 (gene 4318); assay: BSK_KF3CT_MMP9: BioMAP Diversity Plus: KF3CT Assay for Matrix Metallopeptidase 9 (MMP9) Biomarker Activity (AID 2283074); conditions: primary human keratinocytes with fibroblasts; actives raise or lower the signal
Summary of the method: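 MMP-9 quantified by ELISA after 24 h chemical treatment of primary human skin keratinocyte/fibroblast co-cultures; gain or loss fitted against DMSO, with parallel SRB staining (0.1% SRB, 560 nm) for overt cytotoxicity.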

[3] = read-out: urokinase plasminogen activator (uPA), PLAU (gene 5328); assay: BSK_KF3CT_uPA: BioMAP Diversity Plus: KF3CT Assay for urokinase plasminogen activator (uPA) Biomarker Activity (AID 2283075); conditions: primary human keratinocytes with fibroblasts; actives raise or lower the signal
Summary of the method: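 ELISA read-out of uPA 24 h after dosing human skin keratinocytes co-cultured with foreskin fibroblasts. Signal change fitted both ways relative to DMSO; sulforhodamine B on parallel cultures marks overt cytotoxicity.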

[4] = read-out: CD40, CD40 (gene 958); assay: BSK_LPS_CD40: BioMAP Diversity Plus: LPS Assay for CD40 Biomarker Activity (AID 2283076); conditions: primary human HUVEC with PBMC; actives raise or lower the signal
Summary of the method: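 CD40 signal, measured by ELISA, is fitted in both directions relative to DMSO vehicle. The system is an LPS-driven human vascular primary co-culture of endothelial cells and PBMC, sampled 24 h after compound addition.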

[5] = read-out: E-selectin (Homo sapiens) (UniProt P16581); assay: BSK_LPS_Eselectin: BioMAP Diversity Plus: LPS Assay for Eselectin Biomarker Activity (AID 2283077); conditions: primary human HUVEC with PBMC; actives raise or lower the signal
Summary of the method: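 Signal of E-selectin, detected by ELISA, served as the endpoint; cells were umbilical vein endothelium with PBMC, read 24 h after treatment. DMSO defined baseline, and both increases and decreases were fitted.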

[6] = read-out: Interleukin-8 (IL8), CXCL8 (gene 3576); assay: BSK_LPS_IL8: BioMAP Diversity Plus: LPS Assay for Interleukin-8 (IL8) Biomarker Activity (AID 2283078); conditions: primary human HUVEC with PBMC; actives raise or lower the signal
Summary of the method: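 Endothelial cells and PBMC from human donors are co-cultured, treated with chemicals and LPS, then assayed for IL-8 by ELISA after 24 h. Parallel SRB staining (0.1% SRB after 10% TCA fixation, 560 nm) flags cytotoxicity.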

[7] = BSK_LPS_SRB: Viability Assessment in the BioMAP Diversity Plus: LPS Assay (AID 2283079); conditions: primary human HUVEC with PBMC;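 also: total protein by sulforhodamine B absorbance as a cytotoxicity measure; measured one day after compound addition; fitted in both directions against DMSO so loss or gain of signal counts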
Summary of the method: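 Overt cytotoxicity was gauged by sulforhodamine B total-protein staining in a primary human vascular endothelial and mononuclear cell co-culture 24 h post-dosing. Activity was fitted in both directions relative to DMSO.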

[8] = read-out: Interleukin-1 alpha (IL1a), IL1A (gene 3552); assay: BSK_LPS_IL1a: BioMAP Diversity Plus: LPS Assay for Interleukin-1 alpha (IL1a) Biomarker Activity (AID 2283080); conditions: primary human HUVEC with PBMC; actives raise or lower the signal
Summary of the method: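 Measured: IL-1 alpha via ELISA at 24 h in LPS-activated human umbilical vein endothelium–PBMC co-culture. Baseline: DMSO, bidirectional fitting.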

[9] = read-out: Monocyte Chemoattractant Protein-1 (MCP1), CCL2 (gene 6347); assay: BSK_LPS_MCP1: BioMAP Diversity Plus: LPS Assay for Monocyte Chemoattractant Protein-1 (MCP1) Biomarker Activity (AID 2283081); conditions: primary human HUVEC with PBMC; actives raise or lower the signal
Summary of the method: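 LPS-stimulated HUVEC/PBMC co-culture; chemical, 24 h; MCP-1 by ELISA; bidirectional fit vs DMSO; cytotoxicity via SRB (0.1% stain, 10% TCA fix, 560 nm) in parallel wells.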

[10] = BSK_LPS_PGE2: BioMAP Diversity Plus: LPS Assay for Prostaglandin E2 (PGE2) Biomarker Activity (AID 2283082); conditions: primary human HUVEC with PBMC; actives raise or lower the signal;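 as to AC50: secreted prostaglandin E2 measured by ELISA in LPS-stimulated co-culture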
Summary of the method: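 Compounds were added to the LPS co-culture of endothelium and PBMC, and PGE2 was measured by ELISA after 24 h. Responses in either direction were fitted with DMSO as baseline.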

Measured: AC50

Chain of E-selectin (Homo sapiens) (P16581 whole entry, looked up): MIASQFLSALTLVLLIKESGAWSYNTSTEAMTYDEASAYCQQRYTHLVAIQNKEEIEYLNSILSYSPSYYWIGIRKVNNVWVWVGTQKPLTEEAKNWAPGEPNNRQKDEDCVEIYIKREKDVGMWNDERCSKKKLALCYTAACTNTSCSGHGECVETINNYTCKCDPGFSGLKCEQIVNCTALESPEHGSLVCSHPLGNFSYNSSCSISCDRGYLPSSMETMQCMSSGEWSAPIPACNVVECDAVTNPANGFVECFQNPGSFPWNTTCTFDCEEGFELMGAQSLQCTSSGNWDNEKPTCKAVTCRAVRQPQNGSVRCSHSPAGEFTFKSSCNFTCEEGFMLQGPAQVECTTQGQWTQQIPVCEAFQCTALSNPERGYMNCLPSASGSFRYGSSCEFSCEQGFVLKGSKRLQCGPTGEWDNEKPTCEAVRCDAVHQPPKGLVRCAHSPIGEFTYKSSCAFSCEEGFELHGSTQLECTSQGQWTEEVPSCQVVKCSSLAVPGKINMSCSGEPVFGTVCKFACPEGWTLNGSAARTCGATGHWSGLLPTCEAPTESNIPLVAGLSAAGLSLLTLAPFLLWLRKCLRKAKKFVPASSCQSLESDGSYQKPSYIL

C1CC2OC2CC1C1CO1 (configuration not stated)
inactive: all assays above

CCNc1nc(NC(C)C)nc(SC)n1
inactive: all assays above

Cc1cccc(C)c1N
inactive: all assays above

CC(C)(O)C(=O)Nc1ccc([N+](=O)[O-])c(C(F)(F)F)c1
active: [10] 0.024 µM
not listed: [6]
inactive: all other assays above

Cc1cc(-c2ccc(N)c(C)c2)ccc1N
active: [10] 7.16 µM
not listed: [4]
inactive: all other assays above

O=C(NC(=O)c1cc(F)c(F)cc1Cl)Nc1cc(F)ccc1N1CCC(C(=O)O)CC1
inactive: all assays above

Cc1cccc([N+](=O)[O-])c1
not listed: [1]
inactive: all other assays above

O=C(NC(=O)c1c(F)cccc1F)Nc1cc(Cl)c(OC(F)(F)C(F)F)c(Cl)c1
inactive: all assays above
